# Experimental data published in ChEMBL document CHEMBL3988442, “University of Dundee, Small-Polar-MMV Screening Library” (2021).
# Screen size: about 66,000 compounds; about 960 (1.5%) showed an effect of 50% or more. The sample as a whole holds a higher share of strong results than the screen did.
# Test system: Trypanosoma brucei
# Assay: Trypanosoma brucei 72 hour study
# Type: functional, organism-based
# Design: scale not given: in the data most compounds retested in dose-response had high values
smiles,measurement,setting,value
Cn1ccnc1NC[C@@H]1CCC[C@@H]2CN(Cc3cccnc3)C[C@@H]21.O=C(O)C(F)(F)F,Percent Effect,"30.3 µM, […]",-5.749%
CN1C[C@H](NC(=O)c2cscn2)[C@@H]2OCCC[C@@H]21.O=C(O)C(F)(F)F,Percent Effect,"30.3 µM, […]",-88.97%
COCCNC(=O)[C@@]12CCO[C@@H]1CCN(Cc1ccncc1)C2.O=C(O)C(F)(F)F.O=C(O)C(F)(F)F,Percent Effect,"30 µM, 30.03 µM",13.68%
c1ccc(CO[C@H]2C[C@@H]3CN(Cc4cccnc4)C[C@@H]3C2)cc1,Percent Effect,"30.3 µM, […]",51.09%
Cc1ncc(CN2C[C@H]3C[C@H](OCc4ccccc4)C[C@H]3C2)cn1,Percent Effect,"30.3 µM, […]",6.96%
c1ccc(CO[C@H]2C[C@@H]3CN(Cc4cncnc4)C[C@@H]3C2)cc1,Percent Effect,"30.3 µM, […]",-7.208%
CN(C)CCN1CCN(Cc2nccs2)Cc2cccnc21.O=C(O)C(F)(F)F.O=C(O)C(F)(F)F.O=C(O)C(F)(F)F,Percent Effect,"30.3 µM, […]",-78.15%
O=C(NCCc1ccccn1)[C@@]12CCO[C@@H]1CCN(C1CCC1)C2.O=C(O)C(F)(F)F.O=C(O)C(F)(F)F,Percent Effect,"30.3 µM, […]",7.888%
O=C(O)C(F)(F)F.O=C(O)C(F)(F)F.c1ccc(OCC2C[C@@H]3[C@@H](C2)OCCN3CC2CCOCC2)nc1 (stereo partly specified),Percent Effect,"30.3 µM, […]",-46.45%
CCN1CCN(Cc2nc(CC(C)C)no2)CC1,Percent Effect,10 µM,-12.44%
CCN1CCN(Cc2csc(C(C)C)n2)CC1,Percent Effect,"30.3 µM, […]",81.77%
CC(C)c1nc(CC(=O)N2CCN(C)CC2c2ccccc2)cs1 (stereo unspecified),Percent Effect,"30 µM, 30.03 µM",-91.57%
COCCCNc1c(C#N)c2c(c3nncn13)CN(C)CC2.Cl,Percent Effect,"30 µM, 30.03 µM",-37.83%
Cl.Cl.c1ccc(COC[C@H]2CCC[C@@]23CNCCO3)nc1,Percent Effect,"30.3 µM, […]",-51.33%
O=C(O)C(F)(F)F.O=C(O)C(F)(F)F.c1cnc(N2CCO[C@H]3CN(CC4CCOCC4)C[C@H]32)nc1,Percent Effect,"30.3 µM, […]",-91.37%
O=C(O)C(F)(F)F.c1cc(CN2CC[C@@H]3CN(c4cnccn4)C[C@@H]3C2)ccn1,Percent Effect,"30.3 µM, […]",-4.355%
COc1cc(CNC(C)Cn2ccnc2)cc2c1OCCO2 (stereo unspecified),Percent Effect,"30.3 µM, […]",-9.51%
COc1cc(CNC(C)Cn2cccn2)cc2c1OCCO2.Cl (stereo unspecified),Percent Effect,"30.3 µM, […]",-12.29%
same,Percent Effect,"10 mM, 10 mM as filed; unlikely as a test dose",-15.19%
COc1cc(CNCC(O)c2ccccc2F)cc2c1OCO2 (stereo unspecified),Percent Effect,"30.3 µM, […]",55.14%
COc1cc(CNCC(O)c2ccc(F)cc2F)cc2c1OCO2 (stereo unspecified),Percent Effect,"30.3 µM, […]",68.01%
Cc1nc(CN2CCN3C[C@H](Oc4cncnc4)C[C@H]3C2)cs1.O=C(O)C(F)(F)F.O=C(O)C(F)(F)F,Percent Effect,"30.3 µM, […]",-64.45%
Cc1cnc(N2CC3(CCN(Cc4cccnc4)C3)C2)nc1.O=C(O)C(F)(F)F.O=C(O)C(F)(F)F,Percent Effect,"30.3 µM, […]",-6.103%
O=C(O)C(F)(F)F.O=C(O)C(F)(F)F.c1cnc(N2CCN3C[C@H](Oc4cncnc4)C[C@H]3C2)nc1,Percent Effect,"30.3 µM, […]",-14.25%
CCN1CCc2c(cccc2NC(=O)CN(C)C2CCSC2)C1 (stereo unspecified),Percent Effect,"30 µM, 30.03 µM",-20.21%
O=C(O)C(F)(F)F.c1cncc(CN2C[C@H]3CCC[C@@H](CNc4cnccn4)[C@H]3C2)c1,Percent Effect,"30.3 µM, […]",-2.256%
Cc1ccc(CN2CC[C@]3(C[C@H](OCc4ccccn4)CO3)C2)o1.O=C(O)C(F)(F)F.O=C(O)C(F)(F)F,Percent Effect,"30 µM, 30.03 µM",4.871%
O=C(Cc1c[nH]c2ccccc12)N1CCC(Nc2ccccc2)CC1,Percent Effect,"30.3 µM, […]",-16.2%
O=C(c1ccc2c(c1)COC2)N1CCC(Nc2ccccc2)CC1,Percent Effect,"30 µM, 30.03 µM",15.22%
O=C(c1cc2cc(F)ccc2[nH]1)N1CCC(Nc2ccc(F)cc2)CC1,Percent Effect,"30.3 µM, […]",86.11%
O=C(O)C(F)(F)F.O=C(O)C(F)(F)F.O=C(O)C(F)(F)F.c1cc(CN2CCO[C@H]3[C@H](OCCN4CCCC4)CC[C@@H]32)ccn1,Percent Effect,"30.3 µM, […]",-7.413%
C[C@H]1C[C@H]2CN(Cc3ccccn3)CC[C@@H]2O1.O=C(O)C(F)(F)F.O=C(O)C(F)(F)F,Percent Effect,"30 µM, 30.03 µM",-2.942%
CCOCCN1C[C@@H]2CCCO[C@@H]2[C@H](NC(=O)c2cnoc2C)C1.O=C(O)C(F)(F)F,Percent Effect,"30.3 µM, […]",-87.51%
O=C(c1csc(-c2ncccn2)n1)N1CCN2CCCCC2C1 (stereo unspecified),Percent Effect,"30 µM, 30.03 µM",9.676%
O=C(Cc1csc(-c2ncccn2)n1)N1CCN2CCCCC2C1 (stereo unspecified),Percent Effect,"30 µM, 30.03 µM",-4.944%
O=C(Cc1ccc(-n2cccn2)cc1)N1CCN2CCCCC2C1 (stereo unspecified),Percent Effect,"30 µM, 30.03 µM",56.58%
CCS(=O)(=O)N1CCc2ccc(NC(=O)Nc3cccc(C#N)c3)cc21,Percent Effect,"30 µM, 30.03 µM",29.43%
O=C(O)C(F)(F)F.O=C(O)C(F)(F)F.O=C1CC[C@@H]2[C@@H](CCN2Cc2ccccn2)N1CC1CC1,Percent Effect,"30.3 µM, […]",9.459%
CC(N)Cc1ccccc1Sc1ccc(O)cc1.CC(N)Cc1ccccc1Sc1ccc(O)cc1.O=C(O)C(=O)O (stereo unspecified),Percent Effect,"30 µM, 30.03 µM",73.02%
CNC(C)Cc1ccccc1Sc1ccc(O)cc1.Cl (stereo unspecified),Percent Effect,"30 µM, 30.03 µM",-13.84%
CC(N)Cc1ccccc1Sc1ccccc1.O=C(O)/C=C\C(=O)O (stereo unspecified),Percent Effect,"30 µM, 30.03 µM",99.41%
O=C(O)C(F)(F)F.O=C(O)C(F)(F)F.c1cncc(O[C@H]2CC[C@H]3[C@H]2OCCN3C2CCCC2)c1,Percent Effect,"30 µM, 30.03 µM",-21.55%
CN(C)[C@@H]1CN(C(=O)Cc2cccs2)[C@@H]2CCCO[C@H]12.O=C(O)C(F)(F)F,Percent Effect,"30.3 µM, […]",-91.09%
COCCN1CC[C@]2(CN(Cc3cccnc3)C[C@H]2C)C1=O.O=C(O)C(F)(F)F.O=C(O)C(F)(F)F,Percent Effect,"30.3 µM, […]",-47.24%
CN1C(Cn2cccn2)C[C@@H]2CN(Cc3cccnc3)CC[C@@H]21.O=C(O)C(F)(F)F.O=C(O)C(F)(F)F.O=C(O)C(F)(F)F.O=C(O)C(F)(F)F (stereo partly specified),Percent Effect,"30.3 µM, […]",-14.63%
COCCN1CCO[C@@H]2CN(S(=O)(=O)c3cccnc3)C[C@@H]2C1.O=C(O)C(F)(F)F.O=C(O)C(F)(F)F,Percent Effect,"30.3 µM, […]",-14.72%
